Test results published in PubChem BioAssay (Tox21).
Several values for one entry are separate records, joined by “and”; a condition that tells them apart may be missing. Identical values can stand only once. Results filed as inconclusive are left out. Entries that show only a call come without a potency. The source holds several records for some structures; these can differ, active in one and inactive in another. Activity calls are given as the source filed them. Unless noted, the call rests on the fitted dose curve; in most records, active means well fitted curve in the direction sought with a large enough effect in the repeat runs; inconclusive means weak or mixed curves; inactive means no such curve, though single readings can be large; an effect the other way counts as inactive or inconclusive.

Key:
[1] = A CellTox Green Cytotoxicity Assay to monitor cytotoxicity in HepG2 cells - 8 hour (AID 1224890); further: nearly all actives have a fitted effect of over 45% in size
In short: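 HepG2 cells, 600/well, preincubated 5 h with CellTox Green dye, then exposed to Tox21 compounds in DMSO at 37 C for up to 40 h. Dead-cell DNA fluorescence read at the indicated time point.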

[2] = qHTS assay to identify small molecule antagonists of the androgen receptor (AR) signaling pathway using the MDA cell line in the presence of 0.5 nM R1881 - cell viability counter screen (AID 1259242); further: nearly all actives have a fitted effect of over 45% in size
In short: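 MDA-kb2 cells (MMTV-luciferase, AR/GR responsive) were treated with compounds plus 0.5 nM R1881 (final) for 16 hr at 37C, 0% CO2. Viability was then read in the same wells as live-cell protease fluorescence (CellTiter-Fluor, 30 min).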

[3] = target: Androgen receptor (Homo sapiens) (UniProt P10275); assay: qHTS assay to identify small molecule antagonists of the androgen receptor (AR) signaling pathway using the MDA cell line in the presence of 0.5 nM R1881 (AID 1259243); further: nearly all actives have a fitted effect of over 50% in size; further: potency means the concentration at half of the fitted maximal effect
In short: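 MDA-kb2 cells (MMTV-luciferase, responsive to AR and GR) at 3,000/well, rested 5 h at 37C, 0% CO2, then given compounds plus 0.5 nM R1881 (final) for 16 hr. Luciferase read with ONE-Glo after 30 min at room temperature.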

[4] = target: Estrogen receptor (Homo sapiens) (UniProt P03372); assay: qHTS assay to identify small molecule antagonists of the estrogen receptor alpha (ER-alpha) signaling pathway using the BG1 cell line in the presence of 0.1 nM 17-beta-estradiol (AID 1259244); further: nearly all actives have a fitted effect of over 50% in size; further: potency means the concentration at half of the fitted maximal effect
In short: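 VM7Luc4E2 cells (endogenous full-length ER-alpha, 4×ERE-luciferase), kept 5 days in phenol red-free, charcoal-stripped FBS medium; 4,000 cells/well. Compounds added with 0.1 nM (final) 17beta-estradiol, 22 hr at 37C; luminescence read with ONE-Glo after 30 min.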

[5] = qHTS assay to identify small molecule phospholipidosis (PLD) inducers (AID 1259344; active means well fitted curve in the direction sought with a large enough effect; an effect the other way counts as inactive or inconclusive)
In short: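 HepG2 cells on collagen I, attached 4 h at 37 C, were co-treated with compound and LipidTOX Red dye for 24 h at 37 C, then fixed with paraformaldehyde plus Hoechst 33342 and imaged by high-content microscopy for phospholipid accumulation.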

[6] = qHTS assay to identify small molecule HDAC inhibitors (AID 1259364); further: nearly all actives have a fitted effect of over 45% in size; further: potency means the concentration at half of the fitted maximal effect
In short: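 Wild-type HCT-116 cells, plated overnight at 37 C, exposed to compounds 2 hr at 37 C; luminogenic HDAC-Glo substrate then added 30 min at room temperature. Luminescence reports relative endogenous class I/II HDAC activity.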

[7] = qHTS assay to identify small molecule HDAC inhibitors - cell viability counter screen (AID 1259365); further: series mostly up to about 92 µM; nearly all actives have a fitted effect of over 50% in size
In short: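 CellTiter-Glo luminescence (30 min, room temperature) reported viability after a 2 h compound exposure at 37 C. Cells: wild-type HCT-116, 1,500 per well, seeded the night before.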

[8] = qHTS assay to identify small molecule agonists of the sonic hedgehog signaling (Shh) pathway - cell viability counter screen (AID 1259366); further: nearly all actives have a fitted effect of over 50% in size
In short: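 Cytotoxicity counter screen: CellTiter-Fluor reagent added after 23 h compound exposure, then 1 h at 37C and fluorescence read. Cells were 3T3 Gli1-Luc, seeded 2,000 per well and dosed 4 h post-plating.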

[9] = qHTS assay to identify small molecule antagonists of the sonic hedgehog signaling (Shh) pathway - cell viability counter screen (AID 1259367); further: nearly all actives have a fitted effect of over 55% in size
In short: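 NIH/3T3-derived Gli1-Luc reporter cells (2,000 per well) rested 4 hr at 37 C, then received DMSO compounds plus conditioned medium. After 23 hr of treatment, CellTiter-Fluor was added for 1 hr at 37C and fluorescence read.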

[10] = qHTS assay to identify small molecule agonists of the sonic hedgehog signaling (Shh) pathway (AID 1259368; calls by dose curve;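 further: NIH/3T3-derived 3T3Gli1-Luc cells carrying a stable Gli1-driven firefly luciferase reporter; series mostly up to about 92 µM; nearly all actives have a fitted effect of over 15% in size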)
In short: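 NIH/3T3-derived 3T3Gli1-Luc cells with stably integrated Gli1-driven firefly luciferase, 2,000 cells/well, compounds added after 4 hr. Incubated 24 hr at 37C, 5% CO2; luminescence read after 30 min with luciferase reagent at room temperature.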

[11] = qHTS assay to identify small molecule antagonists of the sonic hedgehog signaling (Shh) pathway (AID 1259369; calls by dose curve; further: nearly all actives have a fitted effect of over 45% in size; further: potency means the concentration at half of the fitted maximal effect)
In short: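 NIH/3T3-derived Gli1-Luc reporter cells plated 4 h, dosed with compound, then stimulated with conditioned medium for 24 h at 37 C. Firefly luciferase luminescence read after 30 min with detection reagent at room temperature.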

[12] = target: Estrogen receptor beta (Homo sapiens) (UniProt Q92731); assay: qHTS assay to identify small molecule agonists of the estrogen receptor beta (ER-beta) signaling pathway (AID 1259377; active means well fitted activation curve with a large enough effect in the signal ratio in the repeat runs, not every such curve was filed as active; the % refers to the signal ratio)
In short: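 Ratiometric beta-lactamase FRET read-out came after 2 h substrate loading at room temperature. It followed 16 h compound treatment at 37C of GripTite HEK293T cells carrying a UAS-bla reporter, plated in 2% charcoal-stripped FBS medium.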

[13] = target: Estrogen receptor beta (Homo sapiens) (UniProt Q92731); assay: qHTS assay to identify small molecule antagonists of the estrogen receptor beta (ER-beta) signaling pathway (AID 1259378; active means well fitted inhibition curve with a large enough effect in the signal ratio in the repeat runs, not every such curve was filed as active; the % refers to the signal ratio)
In short: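 ER-beta-UAS-bla HEK293T (GripTite) cells in 2% charcoal-stripped FBS medium were preincubated 6 hr at 37C, dosed with compound, then stimulated with 1 nM E2 (final) for 16 hr; beta-lactamase reporter read by B/G FRET fluorescence after 2 hr substrate loading.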

[14] = qHTS assay to identify small molecule agonists of the androgen receptor (AR) signaling pathway in the presence of an antagonist - cell viability counter screen (AID 1259379); further: nearly all actives have a fitted effect of over 25% in size; further: potency means the concentration at half of the fitted maximal effect
In short: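 MDA-kb2 cells (MMTV-luciferase, AR/GR), 3,000/well, 5 h attachment, then 3.0 µM nilutamide (final) and compounds at 15 concentrations. Viability by CellTiter-Fluor fluorescence after 16 h at 37 °C, 0% CO2, in the reporter wells.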

[15] = qHTS assay to identify small molecule agonists of the estrogen receptor beta (ER-beta) signaling pathway - cell viability counter screen (AID 1259380); further: nearly all actives have a fitted effect of over 30% in size; further: potency means the concentration at half of the fitted maximal effect
In short: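 ER-beta-UAS-bla HEK293T cells in medium with 2% charcoal-stripped FBS, pre-incubated 6 hr, then treated 16 hr at 37C. Cytotoxicity read in the same wells by CellTiter-Glo luminescence after 30 min at room temperature.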

[16] = target: Androgen receptor (Homo sapiens) (UniProt P10275); assay: qHTS assay to identify small molecule agonists of the androgen receptor (AR) signaling pathway in the presence of an antagonist (AID 1259381; calls by dose curve; further: nearly all actives have a fitted effect of over 15% in size)
In short: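 MDA-kb2 cells carrying MMTV-luciferase (AR/GR responsive), 3,000 cells/well, co-treated with 3.0 uM nilutamide final. Compounds at 15 concentrations, 16 hr at 37C without CO2. Luciferase luminescence read after 30 min with ONE-Glo.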

[17] = qHTS assay to identify small molecule antagonists of the estrogen receptor beta (ER-beta) signaling pathway - cell viability counter screen (AID 1259382); further: series mostly up to about 92 µM; nearly all actives have a fitted effect of over 55% in size
In short: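 ER-beta-UAS-bla HEK293T cells in 2% charcoal-stripped FBS medium, treated with compound plus 1 nM 17-beta-estradiol for 16 h at 37C. Viability read by CellTiter-Glo luminescence after 30 min at room temperature in the same wells.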

[18] = target: Estrogen receptor (Homo sapiens) (UniProt P03372); assay: qHTS assay to identify small molecule agonists of the estrogen receptor alpha (ER-alpha) signaling pathway in the presence of an antagonist (AID 1259383; calls by dose curve; further: nearly all actives have a fitted effect of over 15% in size; further: potency means the concentration at half of the fitted maximal effect; on activation: top concentration of the series differs between compounds)
In short: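 VM7Luc4E2 cells express endogenous full-length ER-alpha with an ERE-luciferase reporter and were hormone-deprived for 5 days. Compounds at 15 concentrations were added with 10.0nM ICI-182,780 for 22hr at 37C. Luminescence was read with ONE-Glo.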

[19] = qHTS assay to identify small molecule agonists or antagonists of the thyroid stimulating hormone receptor (TSHR) signaling pathway - wild type cell line counter screen (AID 1259384; calls by dose curve)
In short: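 Wild-type HEK293 cells were plated 18 h at 37 C/5% CO2, pin-dosed with compound plus Ro20-1724 medium, held 30 min at room temperature, then given cAMP-d2 and anti-cAMP-cryptate; fluorescence was read after 1 h. Fifteen concentrations, triplicate.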

[20] = qHTS assay to identify small molecule antagonists of the estrogen receptor alpha (ER-alpha) signaling pathway using the BG1 cell line in the presence of 0.1 nM 17-beta-estradiol - cell viability counter screen (AID 1259241); further: nearly all actives have a fitted effect of over 40% in size
In short: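 Cytotoxicity counter-screen: live-cell protease activity measured by fluorescence (30 min reagent step) in the same wells. Cells were VM7Luc4E2 with endogenous ER-alpha and ERE-driven luciferase, treated 22 hr at 37C alongside 0.1 nM 17beta-estradiol final.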

Chain of Estrogen receptor beta (Homo sapiens) (Q92731 whole entry, looked up): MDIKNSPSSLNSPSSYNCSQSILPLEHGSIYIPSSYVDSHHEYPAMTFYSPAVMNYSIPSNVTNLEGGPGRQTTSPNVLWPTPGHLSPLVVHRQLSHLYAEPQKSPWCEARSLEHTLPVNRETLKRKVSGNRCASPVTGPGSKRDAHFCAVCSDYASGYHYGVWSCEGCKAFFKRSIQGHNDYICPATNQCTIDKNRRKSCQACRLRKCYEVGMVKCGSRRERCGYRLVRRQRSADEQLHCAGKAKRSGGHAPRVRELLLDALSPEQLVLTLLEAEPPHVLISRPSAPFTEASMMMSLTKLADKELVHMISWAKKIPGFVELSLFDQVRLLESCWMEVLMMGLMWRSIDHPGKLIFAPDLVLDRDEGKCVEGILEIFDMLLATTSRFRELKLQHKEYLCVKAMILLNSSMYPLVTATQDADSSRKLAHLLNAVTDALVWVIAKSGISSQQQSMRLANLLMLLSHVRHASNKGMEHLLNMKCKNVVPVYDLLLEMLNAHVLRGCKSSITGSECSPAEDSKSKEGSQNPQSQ
Chain of Androgen receptor (Homo sapiens) (P10275 whole entry, looked up): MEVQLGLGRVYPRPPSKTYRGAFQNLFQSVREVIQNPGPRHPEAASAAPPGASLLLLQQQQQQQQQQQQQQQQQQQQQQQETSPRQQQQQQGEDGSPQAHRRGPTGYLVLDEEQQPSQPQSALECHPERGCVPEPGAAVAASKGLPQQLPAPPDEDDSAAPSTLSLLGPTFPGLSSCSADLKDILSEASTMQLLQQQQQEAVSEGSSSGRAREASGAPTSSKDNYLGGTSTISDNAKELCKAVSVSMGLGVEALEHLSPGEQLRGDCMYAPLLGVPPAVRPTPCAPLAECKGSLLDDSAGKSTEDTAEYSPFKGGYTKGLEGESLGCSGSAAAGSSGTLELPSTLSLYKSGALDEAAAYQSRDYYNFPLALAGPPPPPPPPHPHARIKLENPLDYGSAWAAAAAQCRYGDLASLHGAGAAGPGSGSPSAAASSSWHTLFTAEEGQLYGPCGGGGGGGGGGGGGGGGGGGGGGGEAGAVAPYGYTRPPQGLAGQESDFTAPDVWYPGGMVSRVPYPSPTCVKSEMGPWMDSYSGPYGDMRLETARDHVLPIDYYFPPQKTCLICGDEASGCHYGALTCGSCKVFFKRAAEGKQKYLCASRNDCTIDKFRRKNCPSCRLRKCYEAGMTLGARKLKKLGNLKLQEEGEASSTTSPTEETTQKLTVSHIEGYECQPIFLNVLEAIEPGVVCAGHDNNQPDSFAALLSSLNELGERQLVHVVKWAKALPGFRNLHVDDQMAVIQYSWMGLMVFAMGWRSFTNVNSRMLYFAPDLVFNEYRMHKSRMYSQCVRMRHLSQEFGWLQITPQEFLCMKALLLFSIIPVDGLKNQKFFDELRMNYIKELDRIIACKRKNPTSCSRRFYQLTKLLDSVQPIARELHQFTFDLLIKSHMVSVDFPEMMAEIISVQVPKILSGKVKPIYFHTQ
Chain of Estrogen receptor (Homo sapiens) (P03372 whole entry, looked up): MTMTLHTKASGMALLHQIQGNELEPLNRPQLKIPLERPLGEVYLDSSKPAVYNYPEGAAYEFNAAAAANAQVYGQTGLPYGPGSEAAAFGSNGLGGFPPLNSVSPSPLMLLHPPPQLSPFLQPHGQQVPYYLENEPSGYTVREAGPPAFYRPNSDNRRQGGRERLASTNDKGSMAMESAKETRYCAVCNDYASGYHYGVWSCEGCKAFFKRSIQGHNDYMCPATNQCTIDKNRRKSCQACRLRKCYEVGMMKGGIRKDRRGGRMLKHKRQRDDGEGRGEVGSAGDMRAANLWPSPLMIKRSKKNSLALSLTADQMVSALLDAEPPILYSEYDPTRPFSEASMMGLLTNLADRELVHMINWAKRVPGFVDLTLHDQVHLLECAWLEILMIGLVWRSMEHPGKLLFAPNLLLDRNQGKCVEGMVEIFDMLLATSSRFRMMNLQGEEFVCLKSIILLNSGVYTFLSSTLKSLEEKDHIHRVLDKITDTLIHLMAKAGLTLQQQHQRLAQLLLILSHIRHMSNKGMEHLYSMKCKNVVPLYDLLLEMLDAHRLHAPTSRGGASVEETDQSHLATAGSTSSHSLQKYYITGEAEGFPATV

Structure (SMILES) | Potency [1] | Potency [2] | Potency [3] | Potency [4] | outcome [5] | Potency [6] | outcome [7] | Potency [8] | Potency [9] | Potency [10] | Potency [11] | Potency [12] | Potency [13] | Potency [14] | Potency [15] | Potency [16] | Potency [17] | Potency [18] | outcome [19] | Potency [20]
COP(=S)(OC)Oc1cc(Cl)c(Cl)cc1Cl | inactive | inactive | 54.1 µM (active) and inactive | inactive | inactive | inactive | inactive | inactive | inactive | inactive | inactive | inactive | inactive | inactive | inactive | inactive | inactive | inactive | inactive | –
Nc1c(Cl)cc([N+](=O)[O-])cc1Cl | inactive | inactive | 6.9 µM (active) and 27.3 µM (active) | inactive and 27.3 µM (active) | – | inactive | inactive | inactive | inactive | inactive | inactive | inactive | inactive | inactive | 61.5 µM (active) and 27.3 µM (active) | inactive | – | inactive | – | –
O=P(Oc1ccccc1)(Oc1ccccc1)Oc1ccccc1 | inactive | – | – | inactive | – | inactive | inactive | inactive | – | inactive | 1.08 µM (active) and 2.43 µM (active) | inactive | – | inactive | 34.4 µM (active) | – | inactive | inactive | – | inactive
Brc1ccc(Oc2cc(Br)c(Br)cc2Br)c(Br)c1 | inactive | – | – | inactive | – | inactive | inactive | inactive | – | inactive | inactive | inactive | inactive | inactive | 30.6 µM (active) | – | inactive | inactive | – | inactive
CCC(C)c1ccc(O)cc1 (stereo not given) | inactive | inactive | – | – | – | inactive | inactive | inactive | inactive | inactive | inactive | inactive | inactive | inactive | inactive | – | inactive | – | – | –
CCCCNC(=O)n1c(NC(=O)OC)nc2ccccc21 | inactive | – | inactive | inactive | – | 21.6 µM (active) and 19.3 µM (active) | inactive | inactive | – | inactive | 30.5 µM (active) and inactive | – | inactive | inactive | inactive | inactive | inactive | inactive | inactive | –
Cc1cc(C)cc(C)c1 | inactive | – | – | – | – | inactive | inactive | inactive | inactive | inactive | inactive | inactive | inactive | inactive | – | – | inactive | – | inactive | –
NNC(=S)NN | inactive | inactive | – | inactive | – | inactive | inactive | – | – | inactive | 28.1 µM (active) and 24.3 µM (active) | inactive | – | inactive | 30.6 µM (active) | – | inactive | inactive | inactive | –
CCN(CC)N=O | inactive | inactive | – | – | – | inactive | inactive | inactive | inactive | inactive | inactive | – | – | inactive | inactive | – | inactive | – | – | –
O=P(O)(O)CCCl | inactive | inactive | – | inactive | – | inactive | inactive | inactive | – | inactive | inactive | – | – | inactive | – | – | inactive | inactive | inactive | –
Cc1cccc(N)c1N | inactive | – | – | – | – | inactive | inactive | inactive | inactive | – | 29.6 µM (active) and inactive | inactive | inactive | inactive | – | – | inactive | – | – | –
Cc1cc(Cl)ccc1OCCCC(=O)O | inactive | – | inactive | – | – | inactive | inactive | inactive | – | inactive | inactive | inactive | – | inactive | inactive | inactive | inactive | – | inactive | –
COc1ccc(C(CN(C)C)C2(O)CCCCC2)cc1 (stereo not given) | inactive | inactive | – | – | inactive | inactive | inactive | inactive | – | inactive | inactive | – | – | inactive | inactive | – | inactive | – | – | –
Cc1ccc2c(c1N)C(=O)c1ccccc1C2=O | inactive | inactive | – | inactive | – | 7.61 µM (active) and 9.69 µM (active) | inactive | – | – | inactive | inactive | – | inactive | 27 µM (active) | – | – | inactive | 6.04 µM (active) and inactive | – | –
c1nc[nH]n1 | inactive | – | – | inactive | – | inactive | inactive | inactive | – | inactive | inactive | inactive | inactive | inactive | – | – | inactive | inactive | inactive | –
CNC(=O)N(C)c1nnc(C(C)(C)C)s1 | inactive | inactive | – | inactive | – | 27.3 µM (active) | inactive | inactive | inactive | inactive | inactive | inactive | inactive | inactive | – | – | inactive | inactive | inactive | –
CCCCN(CCCC)N=O | inactive | – | – | inactive | – | inactive | inactive | inactive | inactive | inactive | inactive | inactive | – | inactive | inactive | – | inactive | inactive | inactive | –
